The panel holds about 83,000 compounds, 20% with a hit somewhere; the sample as a whole holds those more often.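 Treatment: one concentration, 48 hours, 96-well format. Scoring: percent growth, with anything below 10 considered active.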 Active and inactive are the calls of the source.

In this assay the test system is SNB-75 CNS. Nature of the assay: NCI-60 one-dose screen, 48 h (100 = growth as untreated, 0 = no growth, -100 = all killed). The settings on record: 10 µM unless noted.
As for `N#Cc1c(-c2ccccc2Cl)cc(-c2c[nH]c3ccccc23)[nH]c1=O`, the growth is 25.7% (inactive).
Turning to `CN1CCN(/C(=N\c2sc(-c3ccccc3)nc2-c2ccccc2)c2ccccc2)CC1`, the growth is 90% (inactive).
The figure for `COc1ccc(-c2cc(C(=O)NCc3ccccc3)nn2-c2ccc(S(C)(=O)=O)cc2)cc1OC` is 62.5% (inactive); for `O=C(COc1ccc(NC(=O)Nc2ccc(Cl)c(Cl)c2)cc1)N=Nc1c(O)[nH]c2ccc(Cl)cc12` it is -37.6% (active).
The figure for `C=C1CC[C@@H]2[C@]3(C)COC(c4cn(-c5ccccc5)nc4-c4ccccc4)O[C@@H]3CC[C@@]2(C)[C@@H]1C/C=C1/C(=O)OC[C@H]1O` (stereo partly drawn) is -18.8% (active); for `CC(=O)Nc1cccc(-c2nc3cc(-c4ccc(O)cc4)ccc3n2C)c1` it is 62.5% (inactive).
The figure for `O=C(/C=C/c1ccc(-c2ccccc2)cc1)c1nc2ccccc2n1Cc1ccc(F)cc1` is 49.2% (inactive).
On to `Cc1cc2nc3c4ccccc4n(CCNCCN(C)C)c3nc2cc1C`, for which the growth is 43.4% (inactive).
The figure for `c1ccc(-c2csc(Nc3cccc(Nc4nc(-c5ccccc5)cs4)c3)n2)cc1` is 48.6% (inactive); for `O=C(N/N=C/c1ccc(-c2ccc(O)cc2)s1)c1[nH]c2ccc(Br)cc2c1-c1ccccc1` it is -12.7% (active); for `COCOc1cc2c(=O)c(C)c(C(=O)N[C@@H](Cc3ccccc3)C(O)C(=O)NCc3ccccc3)oc2cc1OC` (stereo partly drawn) it is 3.85% (active).
The figure for `COc1cc2oc(-c3cccc(C(=O)Nc4ccc(Cl)cc4)c3)cc(=O)c2c(OCCNC(=O)[C@@H](N)CCC(=O)O)c1OC` is 86.4% (inactive); for `Cn1cc(-c2nc(N)nnc2-c2c[nH]c3ccc(Br)cc23)c2cccnc21` it is 31.3% (inactive).
The figure for `O=C1c2c(c3c4cc(F)ccc4oc3c3[nH]c4ccc(Br)cc4c23)C(=O)N1O` is -13.7% (active).
Turning to `CCCCNC(=S)Nc1ccc(OCc2nc3ccccc3[nH]2)cc1`, the growth was 56% (inactive).
The figure for `COc1cc(-c2ccc(/C=N/NC(=O)c3[nH]c4ccc(Br)cc4c3-c3ccccc3)s2)cc(OC)c1OC` is 66.4% (inactive).
The figure for `C=C1CC[C@@H]2[C@]3(C)COC(c4cn[nH]c4-c4ccc(C)cc4)O[C@@H]3CC[C@@]2(C)[C@@H]1C/C=C1/C(=O)OCC1O` (stereo partly drawn) is 87.8% (inactive); for `COc1cc2c(c(OC)c1OC)C(=O)CC(c1cccc(NC(=O)c3cc(N)ccc3Cl)c1)O2` (stereo not drawn) it is 43.7% (inactive).
The figure for `COc1cc2c(c(OC)c1OC)C(=O)CC(c1cccc(NC(=O)c3cccc(NC(=O)[C@H](C)NC(=O)OC(C)(C)C)c3)c1)O2` (stereo partly drawn) is 64.6% (inactive); for `C=C1CCC2C3(C)COC(c4cc(F)cc(F)c4)OC3CCC2(C)C1CC(O)C1=CCOC1=O` (stereo not drawn) it is 38.1% (inactive); for `O=C(/C=C/c1ccc(O)c(O)c1)NC1CCOC1O` (stereo not drawn) it is 91.6% (inactive).
As to `C/C(=N\N=C1/C(=O)Nc2ccc(Cl)cc21)c1ccc2c(c1)Nc1ccccc1S2`, the growth was 8.6% (active).
Turning to `CC(C)CCNC(=O)N/C(N)=N/c1nc2ccccc2s1`, the growth was 82.2% (inactive).
The figure for `OCNc1ccc(-n2cnc3cc(-c4ccc(O)cc4)ccc32)cc1C(F)(F)F` is 17.6% (inactive); for `C=C1CCC2C3(C)COC(c4ccc(F)cc4)OC3CCC2(C)C1C/C=C1/C(=O)OCC1O` (stereo not drawn) it is -21.6% (active).
Take `O=c1[nH]n(C(=S)N/N=C/c2ccccc2Cl)c(=O)c2ccccc12`: the growth was 52.1% (inactive).
For the molecule `N#Cc1c(-c2cccc(Cl)c2Cl)cc(-c2ccc3ccccc3c2)[nH]c1=O`, the growth is -12.7% (active).
The figure for `Clc1cccc(Cl)c1/C=C/c1cc(/C=C/c2ccc(Br)cc2)c2ccccc2n1` is 95.9% (inactive); for `CC(C)c1ccc2c(N)c(C(=O)Nc3ccc(C(F)(F)F)cn3)sc2n1` it is 78.6% (inactive).
The figure for `CCN(CC)C(=O)N/C(N)=N/c1nc2ccccc2s1` is 63.9% (inactive); for `O=C(COc1ccc(NC(=O)Nc2ccc(Cl)c(Cl)c2)cc1)N=Nc1c(O)[nH]c2ccc([N+](=O)[O-])cc12` it is 66.2% (inactive).
The figure for `Cc1cc2c(cc1Cl)C(=O)/C(=C/c1ccc(F)cc1)O2` is 95% (inactive).
For the molecule `CCCCOc1ccc(NC(=O)c2sc3nc(C)ccc3c2N)cc1`, the growth was -17.3% (active).
Turning to `O=C1Nc2cc(Cl)ccc2/C1=C/c1cccc(OCc2ccccn2)c1`, the growth is 51.3% (inactive).
The figure for `NS(=O)(=O)c1ccc(N=Nc2c(O)n(CC(=O)Nc3ccccc3Cl)c3ccccc23)cc1` is 52.8% (inactive); for `O=C(Nc1cccc(-n2cnc3cc(-c4ccc(O)cc4)ccc32)c1)C1CC1` it is -5.51% (active); for `C=C1CC[C@@H]2[C@]3(C)COC(c4cn[nH]c4-c4ccc(OC)cc4)O[C@@H]3CC[C@@]2(C)[C@@H]1C/C=C1/C(=O)OCC1O` (stereo partly drawn) it is -16.5% (active).
For the molecule `CC(=O)Nc1ccc(-c2cn(-c3cccc(C(=O)Nc4ccc(N5CCN(C)CC5)cc4)c3)nn2)cn1`, the growth was 99% (inactive).

Values taken from PubChem BioAssay (NCI).
